Measurements reported in the supplement of paper PMC13380429.

Test system: Vero E6 infected with SARS-CoV-2
Experiment: inhibition of SARS-CoV-2 cytopathic effect; higher = more antiviral protection, active = above 15
Conditions: 48 h

Measured: inhibition of SARS-CoV-2 cytopathic effect

Cc1cc(C(C)(C)C)c(O)c(C)c1CC1=NCCN1 [oxymetazoline]
inactive: 1 nM 0.98% | 8.33 nM 1.83% | 100 nM 1.85% | 833.33 nM 1.64% | 10000 nM 0.31%

COCCCOc1cc(C[C@@H](C[C@H](N)[C@@H](O)C[C@H](C(=O)NCC(C)(C)C(N)=O)C(C)C)C(C)C)ccc1OC [aliskiren-hemifumarate]
inactive: 1 nM 0.8% | 8.33 nM -0.18% | 100 nM -1.58% | 833.33 nM -0.63% | 10000 nM -0.23%

CCc1c2c(nc3ccc(O)cc13)-c1cc3c(c(=O)n1C2)COC(=O)[C@]3(O)CC
inactive: 1 nM 1.57% | 8.33 nM 0.05% | 100 nM -1.96% | 833.33 nM -6.66% | 10000 nM -16.9%

CC(C)Cc1ccc([C@@H](C)C(=O)NCCO)cc1 (racemic) [mabuprofen]
inactive: 1 nM -1.95% | 8.33 nM -2.13% | 100 nM -0.66% | 833.33 nM -0.72% | 10000 nM -4.85%

CC(C)(N)c1nc(-c2ccc(OC(F)(F)F)cc2)c[nH]1
inactive: 1 nM 0.82% | 8.33 nM 0.2% | 100 nM 2.45% | 833.33 nM 1.1% | 10000 nM -2.65%

COc1ccccc1OCC(O)COC(N)=O (stereo not given) [methocarbamol]
inactive: 1 nM -1.87% | 8.33 nM -0.67% | 100 nM -0.79% | 833.33 nM 2.32% | 10000 nM 1.06%

CCN(CC)CCOC(=O)C(c1ccccc1)C1CCCCC1 (stereo not given) [drofenine]
inactive: 1 nM -1.59% | 8.33 nM 1.9% | 100 nM -1.61% | 833.33 nM -1.42% | 10000 nM 1.22%

O=C(N[C@H](Cc1ccccc1)C(=O)O)c1sc2cc(F)ccc2c1Cl
inactive: 1 nM 2.8% | 8.33 nM 1.61% | 100 nM 0.39% | 833.33 nM 1.13% | 10000 nM 3.31%

O=C(Nc1ccccc1)N1CCC(Cc2cnc3ccccc3c2)CC1
inactive: 1 nM -0.99% | 8.33 nM -0.47% | 100 nM 0.72% | 833.33 nM -0.2% | 10000 nM -1.47%

Cc1cnc(-c2ccccc2C(C)C)nc1NCc1ccc(-n2ccnn2)cc1
inactive: 1 nM -3.33% | 8.33 nM -2.94% | 100 nM -0.44% | 833.33 nM 0.3% | 10000 nM 1.03%

N[C@@H]1CCCN(c2c(/C=C3\SC(=O)NC3=O)cccc2-c2ccccc2)C1
inactive: 1 nM 3.5% | 8.33 nM -3.14% | 100 nM -1.57% | 833.33 nM -0.89% | 10000 nM 0%

C=C[C@@H]1C[C@]1(NC(=O)[C@@H]1C[C@@H]2CN1C(=O)[C@H](C(C)(C)C)NC(=O)O[C@@H]1C[C@H]1CCCCCc1nc3ccc(OC)cc3nc1O2)C(=O)NS(=O)(=O)C1CC1 [grazoprevir]
inactive: 1 nM -0.59% | 8.33 nM -3.18% | 100 nM -2.52% | 833.33 nM 1.78% | 10000 nM 1.23%

Cc1c(N)cccc1Cn1ccc(OCCc2cccs2)cc1=O
inactive: 1 nM -0.22% | 8.33 nM 0.73% | 100 nM 1.31% | 833.33 nM 0.66% | 10000 nM -2.07%

Nc1nc2cc(-c3ccc4ncc(C(=O)N5CCOCC5)n4c3)ccc2o1
inactive: 1 nM 0.78% | 8.33 nM 5.87% | 100 nM 4.68% | 833.33 nM 3.05% | 10000 nM -2.33%

CCn1c(=O)[nH]c2ccccc21
inactive: 1 nM -3.62% | 8.33 nM -3.46% | 100 nM -3.83% | 833.33 nM -3.63% | 10000 nM -3.51%

Nc1nc2c(ncn2COCCO)c(=O)[nH]1 [acyclovir]
inactive: 1 nM 12.6% | 8.33 nM 6.63% | 100 nM 6.1% | 833.33 nM 7.16% | 10000 nM 2.2%

CCCCCCCCNC(C)C(O)c1ccc(SC(C)C)cc1 (stereo not given) [suloctidil]
inactive: 1 nM 0.05% | 8.33 nM -0.56% | 100 nM -0.38% | 833.33 nM 0.21% | 10000 nM -0.41%

O=C(N[C@@H](Cc1c[nH]c2ccccc12)C(=O)O)c1ccc(Cl)cc1 [benzotript]
inactive: 1 nM 1.07% | 8.33 nM 1.9% | 100 nM 2.83% | 833.33 nM 2.01% | 10000 nM 3.35%

c1ccc(Oc2cccnc2)cc1
inactive: 1 nM 2.35% | 8.33 nM 1.64% | 100 nM 1.02% | 833.33 nM 2.24% | 10000 nM 1.23%
